Sampled rows, rich in hits. Any-hit rate of the full collection: about 4.6%.
ADAM17 inh – ADAM17 inhibition, QFRET primary screen | recombinant ADAM17, EDANS/DABCYL FRET peptide cleavage | inhibition, % at 6.95 µM | 370,000 compounds, 0.83% hits;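 active = inhibition above the mean of compounds lying between control limits plus 3 SD, set per campaign, cut at about 8.5% in these data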
KLK7 zymogen act – proKLK7 (human) activation, primary screen; P49862; purified proKLK7, EDANS-DABCYL substrate fluorescence; 100% is mature enzyme control, 0% vehicle; activation, % at 7 µM; 370,000 compounds, 0.9% hits;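 active = activation above the mean of all tested compounds plus 3 SD, computed per campaign excluding outliers beyond control limits, cut at about 13% in these data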
Target sequence (P49862 whole entry, looked up): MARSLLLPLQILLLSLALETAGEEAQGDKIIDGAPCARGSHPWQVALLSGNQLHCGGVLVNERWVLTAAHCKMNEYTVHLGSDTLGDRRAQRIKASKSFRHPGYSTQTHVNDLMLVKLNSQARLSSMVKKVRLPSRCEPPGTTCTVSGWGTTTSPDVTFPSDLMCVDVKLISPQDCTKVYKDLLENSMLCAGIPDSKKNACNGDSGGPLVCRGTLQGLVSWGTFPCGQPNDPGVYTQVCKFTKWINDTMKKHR
NR3A LBD binder – modulates the human NR3A ligand-binding domain. NR3A LBD differential scanning fluorimetry, Tm shift; 0% = protein alone, 100% = glycine-bound protein. 340,000 compounds, 2.5% hits. Tm shift relative to glycine control, % at 25 µM;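 active = melting temperature shift of at least 10% of the positive control shift, at one fixed dose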
FAS-TE inh – FAS thioesterase (human) inhibition | inhibition, % at 15 µM | 360,000 compounds, 0.67% hits | recombinant FAS-TE, OMFH fluorogenic substrate, fluorescence endpoint | AID 602261 | P49327;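 active = compounds whose normalised, plate-corrected inhibition of enzyme fluorescence in the single-dose primary screen is 50% or more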
ADAM10 inh – inhibits human ADAM10. recombinant ADAM10, EDANS/DABCYL FRET peptide cleavage, 3 h. inhibition, % at 7 µM. O14672. AID 720582. 370,000 compounds, 0.62% hits;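 active = inhibition above a per-campaign cutoff equal to the mean of compounds falling between control-based bounds plus 3 SD, cut at about 20% in these data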
Large screens that a line does not name were inactive.

Cc1ccc(NS(=O)(=O)c2cc([N+](=O)[O-])ccc2NNC(=S)Nc2cccc(Cl)c2)c(C)c1	FAS-TE inh 52 (no result: ADAM17 inh, KLK7 zymogen act, ADAM10 inh)
O=C(Nc1ccc(OC(F)(F)F)cc1)Nc1c(-c2ccccc2)nc2ncccn12	none (no result: NR3A LBD binder, FAS-TE inh)
Cc1ccccc1NC(=O)Nc1cccs1	none
O=C(OCC#CCSc1nnc(-c2cccc3ncccc23)o1)c1ccc(F)cc1	none (no result: KLK7 zymogen act, NR3A LBD binder, FAS-TE inh)
CCc1ccc(CNC(=O)c2ccc(OC)c(OC3CCN(C(C)C)CC3)c2)nc1	NR3A LBD binder 13
O=C(Nc1ccc(Br)cc1)c1cc([N+](=O)[O-])cc([N+](=O)[O-])c1	FAS-TE inh 55
Cc1nc2ccc(NC(=O)c3nn(C(C)C)c(=O)c4ccccc34)cc2s1	NR3A LBD binder 17
O=C(c1cc(-c2ccccc2)on1)N1CCC(Oc2cccnc2)CC1	none (no result: NR3A LBD binder, FAS-TE inh)
COc1ccc(CCNC(=O)Nc2ccc3c(c2)[C@@]2(CC(=O)N(CC(C)C)C2c2ccccc2)C(=O)N3C)cc1OC (stereo partly specified)	none (no result: NR3A LBD binder, FAS-TE inh)
CCn1c(=O)n(CC(=O)NCc2ccco2)c(=O)c2ccccc21	NR3A LBD binder 11
COc1ccc(NC(=S)Nc2cccc([N+](=O)[O-])c2)cc1	NR3A LBD binder 23
O=C(Nc1ccc(Cl)c(Cl)c1)N1CCOCC1	none
CC(=O)NC(NC(=S)Nc1ccc(S(N)(=O)=O)cc1)C(Cl)(Cl)Cl (stereo unspecified)	none
O=C(Nc1cccc([N+](=O)[O-])c1)Nc1cccs1	NR3A LBD binder 19
Cc1ccc2[nH]c(=O)c(CN(Cc3cccs3)C(=S)NCc3ccco3)cc2c1	NR3A LBD binder 13
O=C1c2[nH]nc(-c3ccccc3O)c2C(c2ccc(F)cc2)N1Cc1ccco1 (stereo unspecified)	none
Nc1ccc2c(c1)C(=O)c1cc(Cl)c(Cl)cc1-2	NR3A LBD binder 41
Cc1ccc(C(=O)N/N=C/c2ccc(OC(=O)c3ccccc3Cl)cc2)cn1	NR3A LBD binder 13
COc1ccc(C)cc1NS(=O)(=O)c1ccc(NS(=O)(=O)c2ccc(NC(C)=O)cc2)cc1	none
CC(C)c1ccc(NC(=O)Cn2c(=O)oc3ccccc32)cc1	none
CCCCNC(=O)C1(C(=O)c2ccc(OC)cc2)CC(c2ccccc2C(F)(F)F)=NO1 (stereo unspecified)	none (no result: NR3A LBD binder, FAS-TE inh)
N#CC1CC(c2ccc([N+](=O)[O-])cc2)=NN1c1ccc([N+](=O)[O-])cc1 (stereo unspecified)	NR3A LBD binder 20
O=C(CSc1nnc(-c2cnccn2)n1-c1ccccc1)Nc1ccc2c(c1)OCCO2	none (no result: NR3A LBD binder, FAS-TE inh)
CN1CCN(c2ccc(S(=O)(=O)N3CCOCC3)cc2NC(=O)C2CCCCC2)CC1	none
COc1ccc(/C=N\NS(=O)(=O)c2ccc(C)cc2)cc1COc1ccccc1[N+](=O)[O-]	NR3A LBD binder 12
Cc1cccc(S(=O)(=O)N(CC(=O)Nc2ccccc2C)Cc2ccco2)c1	NR3A LBD binder 11
COc1cccc(/C=N/Nc2nc(Nc3ccc([N+](=O)[O-])cc3)nc(N3CCCC3)n2)c1O	NR3A LBD binder 23
C=CCn1c(COc2ccc(C)cc2)nnc1SCC(=O)Nc1cc(Cl)cc(Cl)c1	none (no result: NR3A LBD binder, FAS-TE inh)
O=C(Cc1cccs1)NC1CCCCN(Cc2cccc(Cl)c2)C1=O (stereo unspecified)	none (no result: NR3A LBD binder, FAS-TE inh)
Nn1cnc2c(c1=O)C1(CCCCC1)Cc1ccccc1-2	none
CCOc1ccc(NC(=O)CC2C(=O)N(C)C(=S)N2CCCc2ccccc2)cc1 (stereo unspecified)	none
O=C(O)c1cccc(NS(=O)(=O)c2ccc(C3CCCCC3)cc2)c1	none (no result: ADAM17 inh, KLK7 zymogen act, ADAM10 inh)
CCC(C)(C)NC(=S)Nc1ccc(-c2nc3ccc(C)cc3s2)cc1	NR3A LBD binder 30.7
Cc1nn(CCC(=O)NNC(=O)Nc2ccc(F)cc2)c(C)c1[N+](=O)[O-]	none (no result: NR3A LBD binder, FAS-TE inh)
O=C(OCc1cccc(Cl)c1)c1cc(S(=O)(=O)N2CCCCC2)ccc1N1CCOCC1	none
O=S1(=O)c2c(cccc2N2CCC[C@H]2CO)O[C@@H]2CCN1C2	none (no result: NR3A LBD binder, FAS-TE inh)
COc1cc(C(=O)Nc2c(C(=O)O)[nH]c3ccc(Br)cc23)cc(OC)c1OC	NR3A LBD binder 10
O=C(Nc1ccc(F)cc1)Nc1ccc2c(c1)OCO2	NR3A LBD binder 11
CCN(C(=O)COC(=O)c1ccc(Sc2ncn[nH]2)c([N+](=O)[O-])c1)c1ccccc1	none (no result: NR3A LBD binder, FAS-TE inh)
COC(=O)[C@]12C[C@H](CC(=O)N3CCN(C(=O)C4CC4)CC3)C(=O)N(CCC3=CCCCC3)C1=C[C@H](COCc1ccccc1)O[C@@H]2C	none (no result: NR3A LBD binder, FAS-TE inh)
COc1ccccc1OCc1ccc(C(=O)Nc2ccccc2)cc1	none
COC(=O)[C@H](CCSC)NC(=O)c1cc2c(cn1)[nH]c1ccccc12	none
CN(C)c1ccc(NC(=O)Nc2csc3ccccc23)cc1	NR3A LBD binder 18
Cc1ccc(NC(=O)CSc2nnc(NC(=O)C3CC3)s2)cc1C	NR3A LBD binder 21
O=C(N/N=C/c1c[nH]c2ccc(Br)cc12)C1CC1	NR3A LBD binder 10.4
Nn1c(SCC(=O)Nc2ccccc2-c2ccccc2)nnc1-c1cc(-c2ccc(Cl)cc2)n[nH]1	none (no result: NR3A LBD binder, FAS-TE inh)
O=C(N/N=C/c1c[nH]c2ccc(Br)cc12)c1ccn(Cc2ccc(Cl)cc2Cl)n1	NR3A LBD binder 17.0
O=C(c1ccccc1)N1CC[C@H]2[C@H](CCCN2Cc2cc(F)cc(F)c2)C1	none (no result: NR3A LBD binder, FAS-TE inh)
CN(CC(=O)NC1CC(C)(C)NC(C)(C)C1)S(=O)(=O)c1ccc(Br)cc1	NR3A LBD binder 13
COc1ccc(Cn2c(=O)c3cccnc3n(Cc3ccc([N+](=O)[O-])cc3)c2=O)cc1	none
O=C(Nc1ccc2nn(-c3ccccc3)nc2c1)c1ccc2c(c1)OCCO2	NR3A LBD binder 21
Oc1ccc(C[C@H]2CN([C@@H](Cc3ccc(O)cc3)CN3CCC[C@@H]3CN3C(=S)NC[C@@H]3Cc3ccccc3)C(=S)N2CC2CCCCCC2)cc1	none (no result: NR3A LBD binder)
CCOc1ccc(C(=O)NC(=S)Nc2ccc(NC(=O)c3ccco3)cc2)cc1[N+](=O)[O-]	NR3A LBD binder 41.2
Cc1cccc2cc(CN(CC3CCCO3)C(=S)NCc3ccco3)c(=O)[nH]c12 (stereo unspecified)	NR3A LBD binder 13
Cc1ccc(OCC(C)CN2CCC(C(O)(c3ccccc3)c3ccccc3)CC2)cc1 (stereo unspecified)	none (no result: NR3A LBD binder, FAS-TE inh)
COC(=O)Cn1c(=NC(=O)c2cc(-c3cccs3)nc3ccccc23)sc2cc(S(N)(=O)=O)ccc21	NR3A LBD binder 16
CC(C)(C)NC(=O)/C=C/c1cccc(C(F)(F)F)c1	none
Oc1ccccc1-c1cc(-c2ccccc2)n[nH]1	none
CCOc1cc(-c2sc(Nc3ccc(CC)cc3)n[n+]2-c2ccccc2)ccc1OC	none
O=C(NCCCc1ccccc1)OC1CCC12CCC(c1ccccc1)CC2 (stereo unspecified)	none (no result: NR3A LBD binder, FAS-TE inh)
CN(c1ccccc1)S(=O)(=O)c1ccc(NC(=O)CC(=O)c2ccccc2)cc1	NR3A LBD binder 16
COC(=O)c1ccc(COc2ccccc2/C=C(\C#N)C(=O)Nc2c(C)cc(C)cc2C)cc1	NR3A LBD binder 17
CC(=O)Nc1ccc(NC(=O)c2ccc(COc3ccccc3Br)o2)cc1	NR3A LBD binder 22.9
CC1CCCCC1NC(=O)CN1c2cccc3cccc(c23)S1(=O)=O (stereo unspecified)	none
Cc1cc(C(=O)N/N=C/c2ccc(-c3ccc([N+](=O)[O-])cc3C)o2)n[nH]1	none
COc1ccc(OCC(=O)c2c[nH]c3ccccc23)cc1	NR3A LBD binder 14
Cc1cccc(Nc2nc(-c3ccc(F)c(C)c3)cs2)n1	none
CCOC(=O)/C(C#N)=N/Nc1ccc(S(=O)(=O)N2CCc3ccccc32)cc1	NR3A LBD binder 24

Screens deposited in PubChem by several laboratories.
